Screens: PubChem BioAssay, National Center for Advancing Translational Sciences (NCATS)
Hits are enriched below; roughly 0.039% of the tested compounds scored in any of these assays.
MBNL1 CUG block: MBNL1-poly(CUG) RNA binding inhibition; TR-FRET MBNL1-His/biotin-(CUG)12 binding, 665/545 ratio; Potency, µM (top dose mostly 57.5 µM), without a hit: top-dose activity change, negative = inhibition, actives largely listed as inhibitors; 0.036% of 280,000 active; AID 2675; active = well fitted inhibition curve with a large enough effect in the signal ratio, with a control signal flat, not every such curve was filed as active; inconclusive = small, poorly fitted or top-dose-only effect, or effect the other way, or a change in a side signal; inactive = no such curve, though single readings can be large or run the other way; the % refers to the signal ratio; also: potency is read from the fitted curve at half-maximal effect; % is scaled to controls: 0 for no effect and ±100 for the full control effect
Target sequence (Q9NR56 whole entry, looked up): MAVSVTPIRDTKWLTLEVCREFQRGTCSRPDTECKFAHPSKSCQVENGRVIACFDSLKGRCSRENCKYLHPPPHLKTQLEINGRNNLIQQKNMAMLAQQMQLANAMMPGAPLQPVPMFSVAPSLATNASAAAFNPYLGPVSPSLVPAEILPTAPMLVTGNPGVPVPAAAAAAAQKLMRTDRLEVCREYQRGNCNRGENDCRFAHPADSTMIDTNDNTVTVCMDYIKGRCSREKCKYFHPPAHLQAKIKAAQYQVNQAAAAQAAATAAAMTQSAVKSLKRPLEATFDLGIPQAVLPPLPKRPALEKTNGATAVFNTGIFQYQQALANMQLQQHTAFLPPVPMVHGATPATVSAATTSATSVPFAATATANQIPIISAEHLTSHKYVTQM
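TR-FRET between His-tagged MBNL1 and biotin-(CUG)12 RNA, detected with Tb anti-His antibody (0.055 ng/ul) and streptavidin-XL665 (5 nM), 60 min at room temperature. Compounds titrated 92 nM to 58 uM; 665/545 nm ratio normalized to buffer and complex controls.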
Lamin A splicing: LMNA splicing modulation; AID 1487; HeLa LMNA splicing GFP/RFP minigene ratio, 48 h; 0.01% of 200,000 active; Potency, µM (doses to about 46.1 µM), for the others: at the top dose ratio change, negative = inhibition, hits mostly inhibitors; active = well fitted inhibition curve with a large enough effect in the signal ratio, with a control signal flat, not every such curve was filed as active; inconclusive = small, poorly fitted or top-dose-only effect, or effect the other way, or a change in a side signal; the % refers to the signal ratio; also: potency is read from the fitted curve at half-maximal effect; % is scaled to controls: 0 for no effect and ±100 for the full control effect
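Read-out is the ratio of GFP to DsRed2 object intensity, acquired by 488 nm laser-scanning cytometry on HeLa lamin A-EGFP minigene reporter cells. Compound incubation 48 hrs at 37 °C in Opti-MEM with 2% FBS; DMSO 0.5% final.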
CBFb RUNX1 block: CBF-beta/RUNX1 interaction disruption; Q01196+Q13951; AlphaScreen CBFb-His/RUNX1-biotin binding, biochemical; Potency, µM (top dose mostly 59.8 µM), without a hit: at the highest dose activity, negative = inhibition, hits mostly inhibitors; 230,000 tested, under 10 active; AID 1477; also: % of control where 0% means no effect
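Inhibition was taken as any reduction in AlphaScreen signal from the CBF-beta–RUNX1 pair (His and biotin tags, 30 nM each), measured after compound (15 min) and bead (90 min) incubations at room temperature.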
MBNL1-CUG FRET: blocks human MBNL1 binding to CUG repeat RNA, TR-FRET validation; shares compounds with MBNL1 CUG block; 50% of 140 active; Potency, µM (doses to about 57.6 µM), for inactives: at the top dose activity change, negative = inhibition, actives largely listed as inhibitors; TR-FRET MBNL1-His / biotin-(CUG)12 binding, 60 min; AID 493199
MBNL1 AlphaScrn: blocks MBNL1 binding to (CUG)12 RNA in AlphaScreen; Potency, µM (series often up to 57.7 µM), for the others: top-dose activity, negative = inhibition, hits mostly inhibitors; shares compounds with MBNL1 CUG block; AlphaScreen MBNL1-His / biotin-(CUG)12 binding; 30% of 140 active
Menin-MLL HTRF: counter-screen for MBNL1-poly(CUG) RNA binding inhibitors; shares compounds with MBNL1 CUG block; His-Menin/biotin-MLL peptide TR-FRET counterscreen; Potency, µM (titrated, usually from 57.6 µM), without a hit: at the top dose activity, negative = inhibition, actives largely listed as inhibitors; 20% of 120 active
* = called active by the depositor; u = inconclusive; x = no result shown; [ ] = another dose, or the depositor's remark. Unless noted, calls follow the shape of the dose curve; as a rule, active = well fitted curve in the direction sought with a large enough effect; inconclusive = small, poorly fitted or top-dose-only effect, or another doubt; inactive = no such curve, though single readings can be large; an effect the other way counts as inactive or inconclusive.

SMILES | MBNL1 CUG block | Lamin A splicing | CBFb RUNX1 block | MBNL1-CUG FRET | MBNL1 AlphaScrn | Menin-MLL HTRF
O=C1c2ccccc2C(=O)C1C(=O)C(c1ccccc1)c1ccccc1 | x | x | x | u | u | -25.8%
[CH3][Hg][Cl] | x | x | 23.5%[21.7 µM] | x | x | x
N#CC(Cl)Cl | x | x | 3.0%[21.7 µM] | x | x | x
CCn1cc(CN2CCCC(C(=O)c3cccc(OC)c3)C2)c(C)n1 (stereo unspecified) | 50.1µM* | 18.7%[46 µM] | 7.0% | u | -11.5% | -9.5%
CN1C[C@H](CNC(=O)OCc2ccccc2)C[C@@H]2c3cccc4c3c(cn4C)C[C@H]21 | u | u | -14.2% | u | u | x
Clc1nc(Cl)nc(Cl)n1 | x | x | -9.9%[21.7 µM] | x | x | x
Oc1ccc2c3c1O[C@H]1c4[nH]c5c(c4C[C@@]4(O)[C@@H](C2)N(CC2CC2)CC[C@]314)C[C@@]1(O)[C@H]2Cc3ccc(O)c4c3[C@@]1(CCN2CC1CC1)[C@H]5O4 | x | -10.6% | -13.9% | 15.8µM* | 11.2µM* | x
Clc1ccc2c(c1)C(c1ccccc1Cl)=NCc1nnc(Br)n1-2 | 25.1µM* | 2.5% | 10.2% | 16.6% | -6.1% | 4.2%
CN1CCC2(CC1)C(C#N)=C(N)NC(S)=C2C#N | 3.98µM* | -3.7%[46 µM] | -19.3% | 32.6µM* | 0.7% | 16.3µM*
Cc1nc2c(=O)n(C)c(=O)nc-2n(C)n1 | u | u | 9.7% | x | x | x
ClCC(Cl)CCl | x | x | 6.3%[21.7 µM] | x | x | x
Cc1ccsc1C(=O)C1CCCN(Cc2c(C)nn(C(C)C)c2C)C1 (stereo unspecified) | 31.6µM* | x | 15.9% | 41.1µM* | -25.9% | -21.8%
CN1C[C@H](CNC(=O)OCc2ccccc2)C[C@H]2c3cccc4c3c(cn4C)C[C@@H]21 | x | -22.5% | -16.0%[21.7 µM] | x | x | x
CCn1nc(-c2ccccc2)nc2c(=O)n(C)c(=O)nc1-2 | u | u | x | 0.517µM* | 0.259µM* | 85.9%
C[C@@H]1O[C@@H](O[C@H]2CC[C@@H](O[C@H]3[C@H](O)C[C@H](c4ccc5c(c4O)C(=O)C4=C(C5=O)[C@@]5(O)C(=O)C[C@](C)(O[C@H]6CC[C@H](O[C@H]7C=CC(=O)[C@H](C)O7)[C@H](C)O6)C[C@@]5(O)C=C4)O[C@@H]3C)O[C@H]2C)C=CC1=O | x | x | -10.4% | x | x | x
Oc1ccc2c3c1O[C@H]1c4[nH]c5ccccc5c4C[C@]4(O)[C@H](C2)N(CC2CC2)CC[C@@]314 | x | x | 0.7%[21.7 µM] | x | x | x
C=CCCC#N | x | x | 7.1%[21.7 µM] | x | x | x
COc1cccc([C@@]2(O)CCCCC2CN(C)C)c1 (stereo partly specified) | x | x | 4.1% | x | x | x
